High-throughput results from PubChem BioAssay.
DAX1 inh-1 – NR0B1 (DAX1) inhibition; 340,000 tested, 0.99% active; P51843; HEK293 Gal4-DAX1 luciferase reporter, luminescence; inhibition, % at 6.75 µM;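 active = inhibition above the mean over all tested compounds plus 3 SD, cut at about 4.2% in these data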;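 also: inhibition shows as a rise in luminescence from relieved DAX1 repression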
DAX1 inh-2 – DAX1 (NR0B1) inhibition, primary screen; inhibition, % at 6.8 µM; 370,000 tested, 1.1% active; HEK293T StAR-luciferase reporter, SF-1/DAX-1 repression relief; AID 652010;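 active = inhibition above the mean over all tested compounds plus 3 SD, cut at about 3.6% in these data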;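 also: higher inhibition means more luminescence from relief of DAX-1 repression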
hcDAF-12 act – activates DAF-12 receptor from parasite H. contortus | HEK293 hcDAF-12 lit1-tk-luc reporter, luminescence; 0% DMSO, 100% Δ7-dafachronic acid | activation, % at 6.8 µM | 370,000 tested, 1.4% active | AID 652067;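 active = activation above the mean of all tested compounds plus 3 SD, cut at about 5.5% in these data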
hgDAF12 agonist – activates the H. glycines DAF-12 receptor ligand-binding domain | HEK293 GAL4-hgDAF12 UAS-luciferase reporter, agonist luminescence; normalized to butyrate control | activation, % at 6.8 µM | 370,000 tested, 1.8% active | AID 687014;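 active = activation above a cutoff set at the mean of all screened compounds plus 3 SD, cut at about 10% in these data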
ssDAF12 agonist – activates DAF-12 receptor from parasite S. stercoralis. HEK293 ssDAF-12/GRIP1 lit1-tk-luc reporter, luminescence; % of 3 µM dafachronic acid response. activation, % at 6.8 µM. 370,000 tested, 1% active. AID 652126;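 active = activation above the mean over all tested compounds plus 3 SD, cut at about 0.9% in these data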
LXRb hcDAF ctr – activates human LXR-beta, counter-screen for hcDAF-12 agonists; shares compounds with hcDAF-12 act; HEK293 Gal4-LXR tk-luc reporter, luminescence, 24 h; normalized: DMSO 0%, positive control 100%; activation, % at 6.8 µM; 3,400 tested, under 10 active;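 active = mean percent activation of the reporter above a cutoff set as the average over tested compounds plus their standard deviation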
Target sequence (P55055 whole entry, looked up, the tested form may be a part): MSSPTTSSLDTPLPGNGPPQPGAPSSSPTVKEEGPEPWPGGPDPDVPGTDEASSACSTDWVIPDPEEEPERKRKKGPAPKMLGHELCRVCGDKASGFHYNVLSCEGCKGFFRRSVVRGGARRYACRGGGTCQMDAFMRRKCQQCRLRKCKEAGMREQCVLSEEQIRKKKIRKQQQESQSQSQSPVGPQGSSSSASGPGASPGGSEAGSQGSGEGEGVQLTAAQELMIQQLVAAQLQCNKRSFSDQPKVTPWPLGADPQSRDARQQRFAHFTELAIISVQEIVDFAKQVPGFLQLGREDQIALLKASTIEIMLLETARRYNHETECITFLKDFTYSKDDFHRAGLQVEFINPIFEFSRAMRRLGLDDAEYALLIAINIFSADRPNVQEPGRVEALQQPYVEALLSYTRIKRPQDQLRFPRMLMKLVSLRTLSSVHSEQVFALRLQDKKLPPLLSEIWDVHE
hcDAF12 conf – confirmation of H. contortus DAF-12 agonists; shares compounds with hcDAF-12 act; HEK293 hcDAF-12 lit1-tk-luc reporter, luminescence; % of Δ7-dafachronic acid response; activation, % at 6.8 µM; 3,400 tested, 61% active; AID 743032;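 active = mean activation across triplicate tests above the threshold derived from the earlier primary screen, cut at about 5.5% in these data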
A number is an active result; i = inactive; nt = no result given. An excerpt weighted towards active compounds, which were near 4.1% of everything screened.

SMILES | DAX1 inh-1 | DAX1 inh-2 | hcDAF-12 act | hgDAF12 agonist | ssDAF12 agonist | LXRb hcDAF ctr | hcDAF12 conf
Oc1c(N=Nc2ccc(F)cc2)ccc2ccccc12 | i | i | 7.4 | i | i | i | 12.3
CN=c1scc(C)n1/N=C/c1ccc(O)cc1O | i | 3.6 | 7.6 | i | i | i | 6.6
CCN1CCN(C(=O)C2CCN(c3nnc(-n4c(C)ccc4C)s3)CC2)CC1 | i | i | 10.8 | i | i | i | i
Brc1ccc(NCc2cccc3ccccc23)nc1 | i | i | i | i | i | nt | nt
C[C@H]1[C@@H](OC(=O)NCc2ccc(C(F)(F)F)cc2)CC[C@@]23CCCN2C(=O)CCC[C@@H]13 | nt | nt | i | i | i | nt | nt
COC(=O)C1=C(C)N(Cc2ccc(C(F)(F)F)cc2)C(=NCc2ccc(C(F)(F)F)cc2)NC1c1cccc(C(F)(F)F)c1 (stereo unspecified) | nt | i | i | i | i | nt | nt
CCOC(=O)CC[C@H]1CC[C@]2(CCCN(C3CCCCC3)C2)O1 | nt | i | i | i | i | nt | nt
Cn1c(=N)n(CC(=O)c2ccc(Br)s2)c2ccccc21 | i | i | 14.5 | 11.6 | 2.8 | i | 16.3
O=C(CN1C(=O)NC2(CCCCCC2)C1=O)c1ccc(Cl)s1 | i | i | i | i | i | nt | nt
Cc1ccc(O)c(-c2cc(-c3ccccc3C)[nH]n2)c1 | i | i | i | i | i | nt | nt
Cc1ccc(N(CC(=O)Nc2ccccc2-c2ccccc2)S(=O)(=O)c2ccccc2)c(C)c1 | i | i | 6.6 | i | i | i | i
Oc1c(C(c2ccccc2)N2CCCCC2)ccc2ccccc12 (stereo unspecified) | i | i | i | i | i | nt | nt
Cc1nc(CN(C)C(=O)c2cc(COc3c(F)cccc3F)on2)cs1 | i | i | i | i | i | nt | nt
COC(=O)C1CN(C2CC2)CCS(=O)(=O)N1Cc1cn(Cc2ccc(F)cc2)nn1 (stereo unspecified) | nt | i | i | i | i | nt | nt
O=C(NC1CCCCC1)c1ccc2c(c1)OCO2 | i | i | 8.3 | i | i | i | i
CC(=O)OCc1nc2ccccc2s1 | i | 4.0 | 7.7 | 11.7 | i | i | 12.0
NCc1ccc(OCCCN2CCC(C(O)(C3=CCCC3)c3ccccc3)CC2)cc1 (stereo unspecified) | nt | i | i | i | i | nt | nt
COC(=O)C(=CC(=CN(C)C)C=C(C(=O)OC)C(=O)OC)C(=O)OC | i | i | i | i | i | nt | nt
COc1ccc(O)c(/C=C(\C#N)C(=O)Nc2ccccn2)c1 | i | i | 7.9 | i | i | i | 5.7
CCOc1cc(C(=O)N/N=C/c2cn(-c3ccccc3)nc2-c2cc3ccccc3o2)cc(OCC)c1OCC | i | i | 7.9 | i | i | i | 5.8
C(=N\n1c2ccccc2c2ccccc21)/c1ccccc1 | i | i | 10.4 | i | i | i | 5.9
COc1ccc(NC(=O)/C=C/c2ccco2)cn1 | i | i | i | i | i | nt | nt
COc1ccccc1Cc1nc(-c2ccc(Br)o2)no1 | i | i | 8.1 | i | i | i | 8.0
S=C(N/N=C/c1ccc(Cl)cc1)N1CCOCC1 | i | i | 7.2 | 13 | i | i | i
COC(=O)c1c(NC(=S)Nc2ccc(F)cc2[N+](=O)[O-])sc2c1CCCCC2 | i | i | 9.5 | i | i | i | i
SMILES | DAX1 inh-1 | DAX1 inh-2 | hcDAF-12 act | hgDAF12 agonist | ssDAF12 agonist | LXRb hcDAF ctr | hcDAF12 conf
CC(C)(C)C(=O)CN1C(=O)NC2(CCOc3ccccc32)C1=O (stereo unspecified) | i | 3.7 | 8.0 | i | i | i | i
N#Cc1ccc(OCc2nnc(SCC(=O)c3ccccc3)n2-c2ccccc2)cc1 | i | i | i | i | i | nt | nt
Nc1nc2c(-c3ccc(Br)cc3)nnn2c2ccccc12 | i | i | 7.7 | 11 | 1.0 | i | 22
CCS(=O)(=O)Nc1ccc(-c2nc3cccnc3s2)cc1 | i | i | 6.9 | 11.0 | i | i | 7.7
O=C(Nc1cccc(Cl)c1)N1CCc2ccccc2C1 | i | i | i | i | i | nt | nt
C#CCNC(=O)C[C@H]1C[C@@]2(C(=O)OCC)CCCC3=C2N(CCC3)C1=O | nt | i | i | i | i | nt | nt
CC(C)=NNc1nc(-c2ccccc2)cs1 | i | i | 7.2 | i | i | i | i
CCc1noc(C)c1C(=O)Nc1nc2c(F)cc(F)cc2s1 | i | i | 10.6 | i | i | i | i
CC(C)(C)c1ccc(C(=O)NCC(=O)NNC(=O)c2ccccc2O)cc1 | i | i | i | i | i | nt | nt
CN(C(=O)C1CCN(c2cncnc2)CC1)C1CCCCC1 | nt | i | i | i | i | nt | nt
Cc1ccc(OC(C)C(=O)N2CCc3ccccc32)cc1 (stereo unspecified) | i | i | 9.4 | i | i | i | i
Cc1ccc(-c2nc3cc(C)ccc3o2)cc1 | i | i | 11 | 12 | 1.7 | i | 21
O=c1[nH]c(=S)[nH]c2c1C(c1cccc(C(F)(F)F)c1)OC(CCc1ccccc1)C2 (stereo unspecified) | nt | i | i | i | i | nt | nt
CC(C)(C)n1ncc2c(=O)n(Cc3cccc(Cn4cnc5c(cnn5C(C)(C)C)c4=O)c3F)cnc21 | i | i | i | i | i | nt | nt
CCOc1ccccc1CN1CCN(Cc2cc3ccccc3[nH]2)CC1CCO (stereo unspecified) | i | i | 7.0 | i | i | i | i
O=C(OCC(=O)c1ccc(Cl)s1)c1ccc(CO)cc1 | i | i | i | i | i | nt | nt
Oc1[nH]c2ccccc2c1C1=NCCCC1 | i | i | i | i | i | nt | nt
Cc1[nH]c2ccccc2c1C1=NNC(=Nc2ccc(F)cc2)SC1 | 4.4 | i | 7.1 | i | i | i | i
Cc1ccc(C2=Nc3ccccc3N=C(C(Cl)Cl)C2)cc1 | i | 3.8 | 17 | 19 | 2.8 | i | 9.9
Cc1ccc(-c2noc(COc3ccccc3C)n2)cc1 | i | i | i | i | i | nt | nt
O=C(Nc1nc2ccccc2s1)C1=NN(c2ccccc2)C(=O)CC1 | i | i | 6.8 | i | i | i | i
CCOC(=O)[C@]12CCCCC/C=C\1N(Cc1ccc(OC)cc1)C(=O)[C@H]2CC(=O)N1CCC(c2ccccc2)CC1 | nt | i | i | i | i | nt | nt
CC1(C(=O)NS(=O)(=O)c2ccccc2)CCN1C(=O)CCc1ccccc1 (stereo unspecified) | nt | i | i | i | i | nt | nt
Cc1ccc(NC(=O)C2COc3ccccc3O2)cc1 (stereo unspecified) | i | i | 6.6 | 12 | i | i | 7.7
CC1CCc2nc(/C(C#N)=C/c3cccnc3)sc2C1 (stereo unspecified) | 6.4 | 3.8 | 7.1 | 13.3 | i | i | i
O=C(NC(=S)N1CCCc2ccccc21)c1ccccc1 | i | i | 8.3 | i | i | i | 9.2
CCCCCCN1C[C@H](O)[C@@H](n2cc(C3CC3)nn2)C[C@@H]1c1ccccc1 | i | i | i | i | i | nt | nt
